High-throughput results as filed in PubChem BioAssay.
HEK cytotox = HEK 293 cell cytotoxicity; 94,000 compounds, 6.6% hits; Potency, µM (top dose mostly 115 µM), actives largely listed as inhibitors; HEK 293 viability, ATP luminescence (CellTiter-Glo), 48-72 h; also: nearly all actives have a fitted effect of over 60% in size
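HEK 293 cells at 250 cells/well were exposed to compounds by pintool transfer for 48 or 72 hr at 37 degree Celsius, 5% CO2. Viability was read as ATP-coupled luminescence with CellTiter-Glo after 10 min at room temperature.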
3T3 cytotox = NIH 3T3 cell cytotoxicity; 94,000 compounds, 4.3% hits; Potency, µM (doses to about 96.7 µM), usual class: inhibitors; NIH 3T3 viability, CellTiter-Glo ATP luminescence, 48-72 h; also: nearly all actives have a fitted effect of over 55% in size
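Cells were seeded at 400 per well, treated with pin-transferred compound, and kept 48 or 72 hr at 37 °C before CellTiter-Glo addition and luminescence imaging of cellular ATP.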
NPR1 antag = blocks ANP-stimulated signaling of human Npr1 receptor; Potency, µM (top dose mostly 46.3 µM), most hits filed as inhibitors; AID 1347048; 76,000 compounds, 1.6% hits; HEK293 hNpr1 GloSensor cGMP, ANP-stimulated luminescence; P16066; calls by dose curve; also: nearly all actives have a fitted effect of over 60% in size
Target sequence (P16066 whole entry, looked up): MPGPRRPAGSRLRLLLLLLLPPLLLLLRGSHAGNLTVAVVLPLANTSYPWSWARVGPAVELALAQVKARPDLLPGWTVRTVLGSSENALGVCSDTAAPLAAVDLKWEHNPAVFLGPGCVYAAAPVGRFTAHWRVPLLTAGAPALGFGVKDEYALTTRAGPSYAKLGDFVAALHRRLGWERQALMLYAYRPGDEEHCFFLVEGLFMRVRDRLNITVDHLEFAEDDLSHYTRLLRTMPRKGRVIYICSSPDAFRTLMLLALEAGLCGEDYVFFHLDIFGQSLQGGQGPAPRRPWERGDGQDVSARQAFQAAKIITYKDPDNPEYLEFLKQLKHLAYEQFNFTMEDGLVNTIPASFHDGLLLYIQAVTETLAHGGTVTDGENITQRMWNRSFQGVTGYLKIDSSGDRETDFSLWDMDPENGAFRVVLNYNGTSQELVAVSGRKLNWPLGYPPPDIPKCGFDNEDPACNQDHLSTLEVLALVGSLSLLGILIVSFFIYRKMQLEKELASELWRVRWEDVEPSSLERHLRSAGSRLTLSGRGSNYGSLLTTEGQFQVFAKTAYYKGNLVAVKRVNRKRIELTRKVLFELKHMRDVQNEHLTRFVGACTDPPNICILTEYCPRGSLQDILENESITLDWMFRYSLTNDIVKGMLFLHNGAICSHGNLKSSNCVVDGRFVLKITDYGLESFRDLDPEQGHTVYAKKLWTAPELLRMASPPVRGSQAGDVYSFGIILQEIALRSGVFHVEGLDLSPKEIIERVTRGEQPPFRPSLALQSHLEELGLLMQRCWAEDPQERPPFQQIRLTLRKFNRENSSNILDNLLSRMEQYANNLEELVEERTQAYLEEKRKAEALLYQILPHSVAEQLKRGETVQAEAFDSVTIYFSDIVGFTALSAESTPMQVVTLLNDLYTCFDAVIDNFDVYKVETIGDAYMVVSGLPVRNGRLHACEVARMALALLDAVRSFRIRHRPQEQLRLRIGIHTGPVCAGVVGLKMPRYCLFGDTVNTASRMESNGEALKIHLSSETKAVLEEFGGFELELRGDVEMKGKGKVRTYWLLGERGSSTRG
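Compound pre-incubated 30 min at room temperature on GloSensor-loaded HEK293 cells stably carrying hNpr1 and the pGS-40F cGMP biosensor. Stimulation uses hNppA at 0.1 nM final; luminescence is taken at baseline and 20 min post-agonist.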
Luciferase inh = Photinus pyralis luciferase inhibition. P08659. purified P. pyralis luciferase, luminescence, biochemical. Potency, µM (top dose mostly 115 µM), most hits filed as inhibitors. 76,000 compounds, 2.5% hits. AID 1347043; also: nearly all actives have a fitted effect of over 65% in size
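Biochemical qHTS: compound (6-point titration) added to 10uM D-luciferin plus 10uM ATP in Tris acetate pH 7.5 buffer with Mg, Tween-20 and BSA, then purified enzyme at 10nM; light output imaged.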
Large screens that a line does not name were inactive. In the library only some 11% were active in any assay of this set; here they are far more common. Unless noted, calls follow the shape of the dose curve; as a rule, active = well fitted curve in the direction sought with a large enough effect; inconclusive = small, poorly fitted or top-dose-only effect, or another doubt; inactive = no such curve, though single readings can be large; an effect the other way counts as inactive or inconclusive.

CCN1c2cc(C(=O)Nc3ccc(OC)c(Cl)c3)ccc2C(=O)N2CCCCC21 (stereo not given)	HEK cytotox 35.5µM, 3T3 cytotox 22.4µM
CC(C)N[C@H]1C[C@@H](Cc2cc(-c3ccccc3)on2)C1(C)C	HEK cytotox 63µM, 3T3 cytotox 63µM, Luciferase inh inconclusive
O=C(C[C@@H]1C[C@H]2O[C@H](CNC3CCOCC3)[C@@H](O)[C@H]2O1)N1CCOCC1	none
COc1cccc(CN2CCc3c(cc(C(=O)N4CCOCC4)n3C)C2)c1	none
Cc1ncsc1CN1CC(N(Cc2ccccc2)C2CCOCC2)C1	none
CCn1cc(C(=O)N2CCCC(C(=O)Nc3cccc(-c4cc5ccccc5[nH]4)c3)C2)cn1 (stereo not given)	HEK cytotox 40µM, 3T3 cytotox inconclusive, Luciferase inh inconclusive
Cc1nccn1CCCC(=O)N[C@@H]1CCOC[C@H]1OCC(=O)O	none
COc1ccccc1NC(=O)N1CC[C@H](c2nnc(-c3ccc(C)cc3)o2)C1	HEK cytotox inconclusive, Luciferase inh inconclusive
O=C(c1ccc(Oc2ccccc2)cc1)N1CCNc2cnc(Nc3cccc(C(F)(F)F)c3)nc2C1	HEK cytotox 22.4µM, 3T3 cytotox 25.1µM, NPR1 antag inconclusive
O=C1NC2(CCN(Cc3ccc(F)cc3)CC2)COc2ccccc21	HEK cytotox 63µM
CNC(=O)[C@@H]1C[C@@H](n2cc(CNC(=O)Nc3cc(F)ccc3F)nn2)CN1	none
Cc1cccc(-c2cccc(CN3CCC(NC(=O)NC4CCCC4)CC3)c2)c1	3T3 cytotox inconclusive (no result: NPR1 antag, Luciferase inh)
COCCN1CCNc2cc(NCc3ccccc3)ncc2C1	HEK cytotox inconclusive, 3T3 cytotox inconclusive
Cc1cccc2c(C3CCN(S(=O)(=O)c4cc(F)c(F)cc4Cl)CC3)c[nH]c12	HEK cytotox inconclusive, 3T3 cytotox 32µM
COc1ccc(CN2Cc3cc(NC(=O)c4ccccc4F)ccc3OC(C)C2=O)c(OC)c1 (stereo not given)	HEK cytotox 35µM, 3T3 cytotox inconclusive
Cc1noc2c(NC3CCN(C)CC3)cc(-c3ccc(Cl)cc3)nc12	HEK cytotox 35.5µM, 3T3 cytotox 10µM
O=C(NCCNC(=O)c1ccc(C(F)(F)F)cc1)c1ccc(-c2cccc(C(F)(F)F)c2)cc1	none (no result: NPR1 antag, Luciferase inh)
CCn1cc(-c2ccc(Cl)cc2)cc1C(=O)NCC(=O)OC	3T3 cytotox inconclusive, Luciferase inh 40µM
COc1cccc(Nc2cc3c(cn2)NCCN(Cc2ccccc2)C3)c1	HEK cytotox 89µM, 3T3 cytotox inconclusive
CC1Oc2ccc(NC(=O)c3ccc(Cl)c(Cl)c3)cc2CN(Cc2ccccc2F)C1=O (stereo not given)	HEK cytotox inconclusive, 3T3 cytotox inconclusive
CC(C)c1cnc(C2CCN(C(=O)OC(C)(C)C)CC2)[nH]1	none (no result: NPR1 antag, Luciferase inh)
Cn1cc(CC(=O)N2CCCc3ncc(C(=O)NCCc4ccccn4)cc32)c2ccccc21	HEK cytotox inconclusive, 3T3 cytotox inconclusive
Cn1cc2c3c(cccc31)CN(C(=O)C1CCC1)CC2	none
Cn1ccc2c(C(=O)NCC3CCC(=O)N3)nc(-c3ccccc3O)cc21 (stereo not given)	HEK cytotox inconclusive, 3T3 cytotox 39.8µM
Cn1c(CO[C@H]2CN(Cc3cnc4ccccc4c3)C[C@H]2F)nc2ccccc21	HEK cytotox 79µM, 3T3 cytotox inconclusive, NPR1 antag inconclusive
CCCS(=O)(=O)N1CCC(F)(c2nc(CCOC)no2)CC1	none (no result: NPR1 antag, Luciferase inh)
Cn1c(CN2CC[C@H](c3nc4ccccc4[nH]3)C2)nc2ccccc21	HEK cytotox 45µM, 3T3 cytotox inconclusive
Cn1cc(CN2C[C@@H]3OCC(=O)N[C@@H]3C2)c2ccccc21	HEK cytotox inconclusive, 3T3 cytotox 112µM
COCCOC(=O)C1=C(C)N=C2SC=C(CC(=O)NCc3cccc(F)c3)N2C1c1ccccc1 (stereo not given)	HEK cytotox inconclusive
CC(=O)Nc1ccc(CN2CCC3(CC2)COc2ccccc2C(=O)N3)cc1	HEK cytotox inconclusive
Cn1ncc2c(N3CCN(S(N)(=O)=O)CC3)nc(C3CCCC3)nc21	3T3 cytotox 39.8µM
CN(C)CCNC(=O)C1CCc2sc(C(=O)N3CCOCC3)cc2C1 (stereo not given)	none
O[C@@H]1C[C@@H](c2nc(-c3ccc(C(F)(F)F)cc3)no2)N(Cc2cccc(OC(F)(F)F)c2)C1	HEK cytotox 79µM, 3T3 cytotox inconclusive, Luciferase inh 35µM
Cc1cccc(C(=O)N2CCCN(c3cc(-c4ccc(Cl)cc4)[nH]n3)CC2)c1	HEK cytotox inconclusive, 3T3 cytotox inconclusive
CC(C)NC(=O)N1CCC[C@@H](O)[C@H](NC(=O)c2ccc(OCCN3CCCC3)cc2)C1	none
COc1ccc(-c2cc(C(=O)N3CCN(C(C)=O)CC3)c3cnn(C)c3n2)cc1	none (no result: NPR1 antag, Luciferase inh)
Cc1ccc(C(=O)N2CCN(Cc3ccccc3-c3ccc(C)c(Cl)c3)CC2)cc1	HEK cytotox 40µM, 3T3 cytotox inconclusive (no result: NPR1 antag, Luciferase inh)
COc1cc(OC)cc(C(=O)Nc2cccc(-c3nnc4n3CCCC4)c2)c1	HEK cytotox inconclusive
O=C(NC1CC(c2cc(N3CCC(O)C3)ncn2)C1)c1ccoc1 (stereo not given)	none
Cc1noc(C)c1-c1cc(-c2ccc(CO)cc2)cn2cncc12	HEK cytotox inconclusive, 3T3 cytotox inconclusive
O=C(NCc1ccc(F)cc1)C1c2ccccc2C(=O)N(Cc2ccccc2)C12CCCC2 (stereo not given)	HEK cytotox 40µM, 3T3 cytotox 35µM
CN1CCC(N[C@H]2C[C@@H](Cc3cc(CN(C)Cc4ccccc4)on3)C2(C)C)CC1	HEK cytotox 40µM, 3T3 cytotox 28µM
O=C(NC1CCCN(CCn2nc3n(c2=O)CCCC3)C1)c1ccccc1 (stereo not given)	none (no result: NPR1 antag, Luciferase inh)
COc1ccccc1OCC(=O)c1ccc2c(c1)N(C(C)C(=O)NCCc1ccccc1)C(=O)CO2 (stereo not given)	HEK cytotox inconclusive, 3T3 cytotox inconclusive
O=C(NCC(F)(F)F)c1ccc2nnc(-c3cc(F)ccc3F)n2c1	none (no result: NPR1 antag, Luciferase inh)
CCC1CCCCN1CCCNC(=O)CCc1cc2cc(OC)ccc2[nH]c1=O (stereo not given)	none
COCCNC(=O)c1nc2cccnc2n(CCOC)c1=O	none (no result: NPR1 antag, Luciferase inh)
C#CCN(C)C(=O)[C@@H]1CCCN1[C@@H](C(=O)NC)c1ccccc1F	none
O=C(NCc1ccc(Cl)cc1)c1cc2cccnn2n1	HEK cytotox inconclusive, 3T3 cytotox inconclusive, Luciferase inh 44.7µM
O=C(NCCN[S+](=O)([O-])c1cccc(C(F)(F)F)c1)c1ccc(-c2cccc(C(F)(F)F)c2)cc1	HEK cytotox 39.8µM, 3T3 cytotox 28.2µM (no result: NPR1 antag, Luciferase inh)
COc1ccccc1Oc1ncccc1CNC(=O)c1ccccc1SC	HEK cytotox inconclusive, Luciferase inh 32µM
